From PubChem BioAssay
FMDV antiviral = High Throughput Screening for Foot and Mouth Disease Virus Antivirals | FMDV antiviral cell-based qHTS | Potency, µM (titrated, usually from 57.9 µM), for the others: at the highest dose activity change, negative = inhibition, most hits filed as inhibitors | actives 1.2% (n = 410,000); calls by dose curve; tested in HEK293T cells; further: read-out not given here; potency means the concentration at half of the fitted maximal effect; nearly all actives have a fitted effect of over 45% in size
Marburg entry inh = qHTS for inhibitors of binding or entry into cells for Marburg Virus | Marburg virus pseudotyped entry inhibition, cell reporter | actives 1.8% (n = 300,000) | Potency, µM (titrated, usually from 37.8 µM), for inactives: top-dose activity change, negative = inhibition, hits mostly inhibitors; calls by dose curve; tested in HEK293 cells; further: potency means the concentration at half of the fitted maximal effect
Lassa entry inh = qHTS for Inhibitors of binding or entry into cells for Lassa Virus | Lassa virus pseudotype entry inhibition, cell reporter | Potency, µM (titrated, usually from 37.9 µM), without a hit: top-dose activity change, negative = inhibition, usual class: inhibitors | actives 1.2% (n = 300,000) | AID 540256, 2011; calls by dose curve; tested in HEK293 cells; further: potency means the concentration at half of the fitted maximal effect; nearly all actives have a fitted effect of over 50% in size
HCMV inh = qHTS Assay for inhibitors of the human cytomegalovirus (HCMV); HFF cells, HCMV-luciferase reporter, 72 h; active compounds read low; activity change, negative = inhibition, % at 57.5 µM; actives 4.5% (n = 410,000); in the data active means activity change below about -60%; inconclusive means no clear call, values can overlap the other calls; inactive means above about -39%
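Inhibition of viral replication was scored as loss of reporter luminescence in HFFs infected with HCMV-luciferase (MOI 1 PFU/cell) for 72 h; compounds tested at 2 doses, normalized to buffer and Salinomycin controls.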
HCV inh = qHTS Assay for Inhibitors of Hepatitis C Virus (HCV) | AID 651820, 2012 | Huh7.5.1 HCVcc-Cre infection, luciferase reporter, 44 h | Potency, µM (highest dose often 41.8 µM), for inactives: at the highest dose activity change, negative = inhibition, actives largely listed as inhibitors | actives 3.4% (n = 340,000); active means well fitted inhibition curve with a large enough effect; inconclusive means small, poorly fitted or top-dose-only effect, or another doubt; inactive means no such curve, though single readings can be large or run the other way; further: potency means the concentration at half of the fitted maximal effect
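Seed cells (1,000/well) for 4 h; treat with compound and infect with HCVcc-Cre, moi about 0.5. Incubate 44 h, then detect luciferase activity.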
* marks the source's active call; other numbers are inactive results; ? = inconclusive; · = no result given; + = active, no number; ! = not active in a repeat; [ ] = dose if it differs, or a comment. Only some compounds are listed: those with a hit (about 7.9% of all), similar ones and a draw of the others. On the % scale 0 is the no-effect control and ±100 the full control effect.

SMILES	FMDV antiviral	Marburg entry inh	Lassa entry inh	HCMV inh	HCV inh
CCc1ccc2oc(C(=O)Nc3cccc(C(F)(F)F)c3)cc(=O)c2c1	-14%	29%[46.1 µM]	9%[46.1 µM]	-6	·
O=C(Cn1c(=O)nc(-c2ccccc2)c2cc(Cl)ccc21)Nc1ccc(F)c(Cl)c1	15%	3%[46.1 µM]	?	2	·
Cc1ccc(C(=O)CSc2ncnc3ccccc23)o1	8%	?	?	-60*	4%
CO[C@H]1[C@H](NC(=O)c2ccco2)c2ccccc2C12CCN(Cc1cnc(N(C)C)s1)CC2	-16%	·	·	·	·
O=C(c1ccco1)N1CCN(c2ncnc3c(-c4ccccc4)nsc23)CC1	5%	?	?	119	22µM*
Cc1ccc(C(c2c(O)cc(C)n(Cc3ccco3)c2=O)N2CCC(C)CC2)cc1 (stereo not drawn)	?	·	1%[46.1 µM]	15	·
COc1ccc(C2=Nc3ccccc3NC(=O)C2N(C(=O)c2ccnc3ccccc23)c2ccccc2)cc1 (stereo not drawn)	-15%	·	·	-82*	·
N#CC1=C(SCC(=O)c2ccccc2)NC2=C(C(=O)CCC2)C1c1ccco1 (stereo not drawn)	-12%	?	?	106	11µM*
COC(=O)c1c(OCc2cccnc2)cc(=O)n2c1CCN(C(=O)c1c3c(nn1C)CCCC3)CC2	-17%	·	·	·	·
CC(NC(=O)/C=C/c1ccc(Br)cc1)c1ccccc1 (stereo not drawn)	-17%	?	15µM*	16	-21%
O=C(CSc1nnc(CNC(=O)C23CC4CC(CC(C4)C2)C3)n1-c1ccccc1)Nc1ccc(F)cc1	?	?	-26%	63	?
Cc1cccc(NC(=O)NC(C)C(c2cccs2)N2CCOCC2)c1 (stereo not drawn)	-21%	·	·	-67*	6%
COc1ccc(OC)c(C(=O)N(Cc2cc3cccc(C)c3nc2N2CCC(O)CC2)C2CC2)c1	1%	·	·	·	·
COc1ccc(-c2csc(N(CCCN(C)C)C(=O)c3ccccc3C)n2)cc1	1%	?	10µM*	-61*	?
Nc1ccc(C(=O)Nc2cccc3ncccc23)cc1	-4%	·	·	9	2%
COc1ccccc1NC(=O)N1CCN(c2ccc3nnc(-c4ccc(F)cc4)n3n2)CC1	-30%	?	-1%	-76*!	-19%
Cc1ccc(C)c(OCC(=O)O/N=C(\N)c2ccccn2)c1	51%	?	?	35	-17%
Cc1nc(N2CCOCC2)c2c(C(=O)N(C)c3ccccc3)c(C)oc2n1	17%	·	23%[46.1 µM]	41	·
COc1ccc(-c2cc(C(=O)Oc3ccc(C#N)cc3)no2)cc1	0%	4%[46.1 µM]	7%[46.1 µM]	13	·
CCOc1ccc(CNC(=O)c2ccc3[nH]c(C)c(C)c3c2)cc1OC	-13%	·	?	+	·
CC1CC(=O)c2c(cc3c(-c4c(O)cc(O)c5c(O)c6c(cc45)OC(C)CC6=O)c(O)cc(O)c3c2O)O1 (stereo not drawn)	35µM*	·	·	·	4.5µM*
CC(C)CNS(=O)(=O)c1cc(C(=O)OCC(=O)c2ccc3c(c2)OCCO3)c(Cl)cc1Cl	?	?	?	-3	-18%
Cc1c(-c2ccccc2)n(-c2ccccc2O)c2nc3c(c(=O)n(C)c(=O)n3C)n12	25µM*	?	?	-64*	·
COc1cccc(-c2nc(SCc3cc(=O)c4cc(Cl)ccc4[nH]3)n[nH]2)c1	-16%	·	?	5	·
O=C1OC(N2C(=O)CC[C@H]2C(=O)Nc2ccc(F)c(F)c2)c2ccccc21 (stereo partly drawn)	-26%	·	·	15	16%
SMILES	FMDV antiviral	Marburg entry inh	Lassa entry inh	HCMV inh	HCV inh
CC1Cc2nc(SCC(=O)N3CCCc4ccccc43)n(C)c(=O)c2S1 (stereo not drawn)	?	·	·	0	11µM*
Cc1c(NC(=O)CN2C(=O)NC(C)(c3ccccc3Cl)C2=O)c(=O)n(-c2ccccc2)n1C (stereo not drawn)	2%	12%	?	·	6%
CCC(Sc1nc2ccncc2[nH]1)C(=O)Nc1ccc(F)cc1 (stereo not drawn)	-30%	?	9%[46.1 µM]	-6	·
COc1ccccc1N1CCN(C(=O)c2cc3ccc4ccc(C)[nH]c4c3n2)CC1	-13%	·	-17%[46.1 µM]	-11	·
CN(CC(=O)Nc1ccccc1Cl)C(=O)c1cccc(S(=O)(=O)N2CCN(c3ccc(F)cc3)CC2)c1	-16%	·	·	-80*	5.6µM*
Cc1cc(C)c(S(=O)(=O)N2CCC(N3CCN(Cc4ccccc4)C(=O)C3=O)CC2)c(C)c1	-17%	·	10%[46.1 µM]	15	·
CCCn1c2ccccc2c2nc3ccccc3nc21	-21%	2%	-18%	-17	?
CCOC(=O)c1sc2ccccc2c1OC(=O)c1ccc(C)cc1	15%	-26%	4.5µM*	·	14%
COc1ccc(-c2nnc(SCC(=O)Nc3ccc(F)cc3)s2)cc1	12%	·	11%[46.1 µM]	-12	·
CC(NC(=O)C1CCOCC1)c1nnc2n1CCN(Cc1ccc(F)cc1)CC2 (stereo not drawn)	-11%	·	·	·	·
COc1ccc(Br)cc1-c1nc2c(c(=O)[nH]c(=O)n2Cc2ccccc2)n1C	-10%	-15%[46.1 µM]	?	7	14%
COC(=O)c1sc2ncccc2c1OCc1ccccc1Cl	-1%	-1%	-12%	26	?
COC(=O)C1(O)CC(c2ccccc2)C(C(=O)c2ccc(Cl)cc2)N1c1ccccc1 (stereo not drawn)	·	·	·	-77*	·
CCCN(c1ccccc1CC)S(=O)(=O)c1ccc2c(c1)CC(C)N2C(=O)C1CC1 (stereo not drawn)	?	·	?	-93*	·
CCOC(=O)C1(Cc2cccc(F)c2)CCN(Cc2cn(CC)nc2C)CC1	-25%	?	2%	0	?
CCN(CC)c1cccc(OCC(=O)N2c3ccccc3CC2C)c1 (stereo not drawn)	-5%	·	·	-77*	?
COc1ccc(-c2csc(NC(=O)c3ccco3)n2)cc1	30%	5%	?	91	?
COc1ccccc1C(C)Nc1ccc(S(=O)(=O)N2CCN(C)CC2)cc1[N+](=O)[O-] (stereo not drawn)	-13%	·	·	-9	11µM*
COc1cccc(Nc2ncc3ncc(=O)n(C[C@H]4CCCO4)c3n2)c1	0%	·	·	·	·
CC(C)C(=O)N1CCN(c2ccc(NC(=O)c3ccc(Br)o3)cc2)CC1	-16%	-16%	-14%	-22	0%
Cc1cc(NC(=O)c2ccc([N+](=O)[O-])cc2Cl)ccc1NC(=O)c1ccco1	2%	25%	-3%	32	7.9µM*
COc1cc(Cl)c(C)cc1NC(=O)Cc1cccs1	12%	-12%	4%	-19	3.5µM*
COC(=O)c1cc2ccc(OC)cc2c2cc(OC)c(OC)cc12	?	·	·	-30	1.4µM*
COc1ccc(NC(=O)C2CCC2)cc1S(=O)(=O)N1CCOCC1	-5%	·	·	42	-2%
O=C(C1CC1)N1CCC(c2nc(-c3ccc(S(=O)(=O)NCC4CCCO4)cc3)no2)CC1 (stereo not drawn)	?	?	?	-96*	?
CCCn1c2ccccc2c2cnn(CC(=O)NCCCN3CCN(c4ccccc4)CC3)c(=O)c21	-13%	·	·	-24	11µM*
